Target: HOXA2 (Homo sapiens, UniProt O43364 129-215, R185T)
Experiment: PBM; 200 nM protein, PBS
Conditions: dsDNA, one strand shown

Chain of HOXA2 (O43364 129-215 R185T): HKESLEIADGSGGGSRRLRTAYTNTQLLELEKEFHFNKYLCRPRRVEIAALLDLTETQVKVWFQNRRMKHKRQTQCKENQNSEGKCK

| Sequence | binding signal |
| --- | --- |
| CACGCGGG | 7.04 upbm affinity estimate (log intensity, higher = more binding, comparable within an allelic series) |
| ATTTGTTC | 9.37 upbm affinity estimate (log intensity, higher = more binding, comparable within an allelic series) |
| CGGAGCCC | 7.2 upbm affinity estimate (log intensity, higher = more binding, comparable within an allelic series) |
| AGGTGGGG | 7.38 upbm affinity estimate (log intensity, higher = more binding, comparable within an allelic series) |
| CCTGCCGC | 6.91 upbm affinity estimate (log intensity, higher = more binding, comparable within an allelic series) |
| CCCTGCGG | 7.02 upbm affinity estimate (log intensity, higher = more binding, comparable within an allelic series) |

Target: T1, NKX2-6 (Homo sapiens, UniProt A6NCS4 118-204, R150C)
T1 sequence: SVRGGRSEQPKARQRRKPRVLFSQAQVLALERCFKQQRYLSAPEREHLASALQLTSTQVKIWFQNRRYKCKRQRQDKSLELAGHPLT
Experiment: PBM; 200 nM protein, PBS
Conditions: dsDNA, one strand shown

| Sequence | binding signal |
| --- | --- |
| TCCAGGGA | 9.47 upbm affinity estimate (log intensity, higher = more binding, comparable within an allelic series) |
| ACGTTGGG | 9.44 upbm affinity estimate (log intensity, higher = more binding, comparable within an allelic series) |
| CCGGGTAC | 9.58 upbm affinity estimate (log intensity, higher = more binding, comparable within an allelic series) |

Target: HOXC9 (Homo sapiens, UniProt P31274 178-260)
Experiment: PBM; 200 nM protein, PBS
Conditions: dsDNA, one strand shown

Chain of HOXC9 (Homo sapiens, UniProt P31274 178-260) (P31274 178-260): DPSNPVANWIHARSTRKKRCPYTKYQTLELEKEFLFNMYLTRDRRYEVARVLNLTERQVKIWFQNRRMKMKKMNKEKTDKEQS

| Sequence | binding signal |
| --- | --- |
| CACAATTA | 11.7 upbm affinity estimate (log intensity, higher = more binding, comparable within an allelic series) |
| TCCAGGGA | 9.67 upbm affinity estimate (log intensity, higher = more binding, comparable within an allelic series) |
| CACTAATA | 11.4 upbm affinity estimate (log intensity, higher = more binding, comparable within an allelic series) |
| ACGATAAA | 11.8 upbm affinity estimate (log intensity, higher = more binding, comparable within an allelic series) |
| TCGGGCCA | 9.78 upbm affinity estimate (log intensity, higher = more binding, comparable within an allelic series) |
| ACGTTGGG | 9.65 upbm affinity estimate (log intensity, higher = more binding, comparable within an allelic series) |
| CTATAGAA | 11 upbm affinity estimate (log intensity, higher = more binding, comparable within an allelic series) |
| CCTCCCAG | 9.7 upbm affinity estimate (log intensity, higher = more binding, comparable within an allelic series) |
| ATGTTAAC | 11.1 upbm affinity estimate (log intensity, higher = more binding, comparable within an allelic series) |
| CACGCGGG | 9.53 upbm affinity estimate (log intensity, higher = more binding, comparable within an allelic series) |
| ATTTGTTC | 10.9 upbm affinity estimate (log intensity, higher = more binding, comparable within an allelic series) |
| CGGGCCAG | 9.85 upbm affinity estimate (log intensity, higher = more binding, comparable within an allelic series) |
| TGATTGCA | 11 upbm affinity estimate (log intensity, higher = more binding, comparable within an allelic series) |
| CCGGGTAC | 9.74 upbm affinity estimate (log intensity, higher = more binding, comparable within an allelic series) |
| CCCAGGTC | 9.74 upbm affinity estimate (log intensity, higher = more binding, comparable within an allelic series) |
| CGGAGCCC | 9.37 upbm affinity estimate (log intensity, higher = more binding, comparable within an allelic series) |
| CCCCCCAC | 9.41 upbm affinity estimate (log intensity, higher = more binding, comparable within an allelic series) |
| CTTATAAA | 11.2 upbm affinity estimate (log intensity, higher = more binding, comparable within an allelic series) |
| CCCCCCTC | 9.34 upbm affinity estimate (log intensity, higher = more binding, comparable within an allelic series) |
| AGGTGGGG | 9.9 upbm affinity estimate (log intensity, higher = more binding, comparable within an allelic series) |

| Sequence | binding signal |
| --- | --- |
| AGTAATAA | 12.3 upbm affinity estimate (log intensity, higher = more binding, comparable within an allelic series) |
| GAGGGTCC | 9.31 upbm affinity estimate (log intensity, higher = more binding, comparable within an allelic series) |
| CCTGCCGC | 9.49 upbm affinity estimate (log intensity, higher = more binding, comparable within an allelic series) |
| CCCTGCGG | 9.73 upbm affinity estimate (log intensity, higher = more binding, comparable within an allelic series) |
| GCGTCGCC | 9.74 upbm affinity estimate (log intensity, higher = more binding, comparable within an allelic series) |
| ACTTTACG | 11.7 upbm affinity estimate (log intensity, higher = more binding, comparable within an allelic series) |
| AGGGGCTC | 9.62 upbm affinity estimate (log intensity, higher = more binding, comparable within an allelic series) |
| GCAGCGCC | 9.88 upbm affinity estimate (log intensity, higher = more binding, comparable within an allelic series) |
| AGATTAAA | 11.1 upbm affinity estimate (log intensity, higher = more binding, comparable within an allelic series) |
| ATAGTCAA | 10.7 upbm affinity estimate (log intensity, higher = more binding, comparable within an allelic series) |
| CTGCATAA | 11.1 upbm affinity estimate (log intensity, higher = more binding, comparable within an allelic series) |
| AGCCGTGG | 9.68 upbm affinity estimate (log intensity, higher = more binding, comparable within an allelic series) |
| GGAGAACC | 9.62 upbm affinity estimate (log intensity, higher = more binding, comparable within an allelic series) |
| CCTCTCCA | 9.63 upbm affinity estimate (log intensity, higher = more binding, comparable within an allelic series) |
| CCTACTCG | 9.65 upbm affinity estimate (log intensity, higher = more binding, comparable within an allelic series) |
| CGCGGGAG | 9.59 upbm affinity estimate (log intensity, higher = more binding, comparable within an allelic series) |
| ATTTAATA | 12.5 upbm affinity estimate (log intensity, higher = more binding, comparable within an allelic series) |
| CTGCCTCC | 9.69 upbm affinity estimate (log intensity, higher = more binding, comparable within an allelic series) |
| CTCCACGC | 9.61 upbm affinity estimate (log intensity, higher = more binding, comparable within an allelic series) |

Target: MSX2 (Homo sapiens, UniProt P35548 130-214, R199I)
Experiment: PBM; 200 nM protein, PBS
Conditions: dsDNA, one strand shown

Chain of MSX2 (P35548 130-214 R199I): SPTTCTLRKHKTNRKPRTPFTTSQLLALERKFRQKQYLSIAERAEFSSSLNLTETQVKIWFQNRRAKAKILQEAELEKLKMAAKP

| Sequence | binding signal |
| --- | --- |
| CACAATTA | 12.1 upbm affinity estimate (log intensity, higher = more binding, comparable within an allelic series) |
| TCGGGCCA | 9.6 upbm affinity estimate (log intensity, higher = more binding, comparable within an allelic series) |
| CGGGCCAG | 9.53 upbm affinity estimate (log intensity, higher = more binding, comparable within an allelic series) |
| AGTAATAA | 11.4 upbm affinity estimate (log intensity, higher = more binding, comparable within an allelic series) |
| GCGTCGCC | 9.45 upbm affinity estimate (log intensity, higher = more binding, comparable within an allelic series) |
| CGCGGGAG | 9.38 upbm affinity estimate (log intensity, higher = more binding, comparable within an allelic series) |
| CTCCACGC | 9.56 upbm affinity estimate (log intensity, higher = more binding, comparable within an allelic series) |

Target: ALX3 (Homo sapiens, UniProt O95076 139-225, N203Q)
Experiment: PBM; 200 nM protein, PBS
Conditions: dsDNA, one strand shown

Chain of ALX3 (O95076 139-225 N203Q): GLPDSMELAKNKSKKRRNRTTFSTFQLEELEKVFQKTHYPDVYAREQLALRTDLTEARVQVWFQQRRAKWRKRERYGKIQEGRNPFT

| Sequence | binding signal |
| --- | --- |
| CCTCCCAG | 7.74 upbm affinity estimate (log intensity, higher = more binding, comparable within an allelic series) |
| CCCCCCTC | 7.49 upbm affinity estimate (log intensity, higher = more binding, comparable within an allelic series) |
| AGGTGGGG | 7.84 upbm affinity estimate (log intensity, higher = more binding, comparable within an allelic series) |

Target: HOXD13 (Homo sapiens, UniProt P35453 263-343, T313R)
Experiment: PBM; 200 nM protein, PBS
Conditions: dsDNA, one strand shown

Chain of HOXD13 (P35453 263-343 T313R): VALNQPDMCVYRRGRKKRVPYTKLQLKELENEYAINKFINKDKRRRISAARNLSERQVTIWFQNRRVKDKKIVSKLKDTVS

| Sequence | binding signal |
| --- | --- |
| ACGATAAA | 10.1 upbm affinity estimate (log intensity, higher = more binding, comparable within an allelic series) |
| TCGGGCCA | 9.55 upbm affinity estimate (log intensity, higher = more binding, comparable within an allelic series) |
| CCCCCCAC | 9.08 upbm affinity estimate (log intensity, higher = more binding, comparable within an allelic series) |
| CTTATAAA | 10.7 upbm affinity estimate (log intensity, higher = more binding, comparable within an allelic series) |
| CCCCCCTC | 8.92 upbm affinity estimate (log intensity, higher = more binding, comparable within an allelic series) |
| CCCTGCGG | 9.39 upbm affinity estimate (log intensity, higher = more binding, comparable within an allelic series) |
| AGGGGCTC | 9.61 upbm affinity estimate (log intensity, higher = more binding, comparable within an allelic series) |
| GCAGCGCC | 9.55 upbm affinity estimate (log intensity, higher = more binding, comparable within an allelic series) |
| AGCCGTGG | 9.67 upbm affinity estimate (log intensity, higher = more binding, comparable within an allelic series) |
| GGAGAACC | 9.57 upbm affinity estimate (log intensity, higher = more binding, comparable within an allelic series) |
| ATTTAATA | 10.9 upbm affinity estimate (log intensity, higher = more binding, comparable within an allelic series) |
| CTGCCTCC | 9.53 upbm affinity estimate (log intensity, higher = more binding, comparable within an allelic series) |

Target: PITX2 (Homo sapiens, UniProt Q99697 72-157)
Experiment: PBM; 200 nM protein, PBS
Conditions: dsDNA, one strand shown

| Sequence | binding signal |
| --- | --- |
| GCAGCGCC | 7.75 upbm affinity estimate (log intensity, higher = more binding, comparable within an allelic series) |
| AGATTAAA | 12.3 upbm affinity estimate (log intensity, higher = more binding, comparable within an allelic series) |
| CCTACTCG | 8.18 upbm affinity estimate (log intensity, higher = more binding, comparable within an allelic series) |

Target: HOXC9 (Homo sapiens, UniProt P31274 178-260, R193K)
Experiment: PBM; 200 nM protein, PBS
Conditions: dsDNA, one strand shown

Chain of HOXC9 (Homo sapiens, UniProt P31274 178-260, R193K) (P31274 178-260 R193K): as the sequence (P31274 178-260) above, with R16K counted along it

| Sequence | binding signal |
| --- | --- |
| CACAATTA | 11.7 upbm affinity estimate (log intensity, higher = more binding, comparable within an allelic series) |
| TCCAGGGA | 9.68 upbm affinity estimate (log intensity, higher = more binding, comparable within an allelic series) |
| CACTAATA | 11.4 upbm affinity estimate (log intensity, higher = more binding, comparable within an allelic series) |
| ACGATAAA | 11.8 upbm affinity estimate (log intensity, higher = more binding, comparable within an allelic series) |
| TCGGGCCA | 9.72 upbm affinity estimate (log intensity, higher = more binding, comparable within an allelic series) |
| ACGTTGGG | 9.64 upbm affinity estimate (log intensity, higher = more binding, comparable within an allelic series) |
| CTATAGAA | 11.1 upbm affinity estimate (log intensity, higher = more binding, comparable within an allelic series) |
| CCTCCCAG | 9.59 upbm affinity estimate (log intensity, higher = more binding, comparable within an allelic series) |
| ATGTTAAC | 11.1 upbm affinity estimate (log intensity, higher = more binding, comparable within an allelic series) |
| CACGCGGG | 9.49 upbm affinity estimate (log intensity, higher = more binding, comparable within an allelic series) |
| ATTTGTTC | 11 upbm affinity estimate (log intensity, higher = more binding, comparable within an allelic series) |
| CGGGCCAG | 9.73 upbm affinity estimate (log intensity, higher = more binding, comparable within an allelic series) |
| TGATTGCA | 11.2 upbm affinity estimate (log intensity, higher = more binding, comparable within an allelic series) |
| CCGGGTAC | 9.61 upbm affinity estimate (log intensity, higher = more binding, comparable within an allelic series) |
| CCCAGGTC | 9.58 upbm affinity estimate (log intensity, higher = more binding, comparable within an allelic series) |
| CGGAGCCC | 9.44 upbm affinity estimate (log intensity, higher = more binding, comparable within an allelic series) |
| CCCCCCAC | 9.4 upbm affinity estimate (log intensity, higher = more binding, comparable within an allelic series) |
| CTTATAAA | 11.2 upbm affinity estimate (log intensity, higher = more binding, comparable within an allelic series) |
| CCCCCCTC | 9.54 upbm affinity estimate (log intensity, higher = more binding, comparable within an allelic series) |
| AGGTGGGG | 9.81 upbm affinity estimate (log intensity, higher = more binding, comparable within an allelic series) |

Source: PMC11006913
